Source: PubChem BioAssay (EPA / NIEHS)
Where “and” joins values, the source holds several entries; their conditions need not be identical. Identical values can stand only once. Results filed as inconclusive are left out. More than one record can exist for a structure, and the calls need not agree. Calls of active or inactive are those of the source. Rule for the calls: active = hit-call score of the fitted dose curve at least 0.9, where 1 is the maximum; inconclusive = response in the unintended direction; inactive = score below 0.9.

Target: human Peripheral-type Benzodiazepine Receptor (PBR), TSPO (gene 706) (UniProt P30536)
Assay: NVS_MP_hPBR: NovaScreen (NVS) Membrane Protein Assay for human Peripheral-type Benzodiazepine Receptor (PBR) (AID 2283331);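 note: hits reduce radioligand binding relative to DMSO baseline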
Method in brief: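 Cell-free binding to human colonic membrane preparations measured by filter-based scintillation counting after 1 h. Compounds first run at 25 uM in duplicate, then concentration series for actives; signal loss against DMSO baseline.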

human Peripheral-type Benzodiazepine Receptor (PBR), TSPO (gene 706), sequence (P30536 whole entry, looked up): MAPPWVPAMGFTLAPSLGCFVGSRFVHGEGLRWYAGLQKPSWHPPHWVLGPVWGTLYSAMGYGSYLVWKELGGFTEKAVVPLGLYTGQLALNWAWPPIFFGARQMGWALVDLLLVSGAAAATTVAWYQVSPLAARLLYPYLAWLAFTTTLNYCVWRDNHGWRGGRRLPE

| SMILES | outcome |
| --- | --- |
| COC(=O)c1ccccc1C(=O)O | inactive |
| CC(C)CCCCCCc1ccc(O)cc1 | inactive |
| CCOC(=O)NCCOc1ccc(Oc2ccccc2)cc1 | inactive |

Target: rat Peripheral-type Benzodiazepine Receptor (PBR), Tspo (gene 24230) (UniProt P16257)
Assay: NVS_MP_rPBR: NovaScreen (NVS) Membrane Protein Assay for rat Peripheral-type Benzodiazepine Receptor (PBR) (AID 2283335)
Method in brief: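 Competitive displacement of specific radioligand from rat kidney membrane PBR, read by filtration and scintillation after 1 h. Compounds first tested at 25 uM in duplicate, then in concentration series; signal loss relative to DMSO.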

rat Peripheral-type Benzodiazepine Receptor (PBR), Tspo (gene 24230), sequence (P16257 whole entry, looked up): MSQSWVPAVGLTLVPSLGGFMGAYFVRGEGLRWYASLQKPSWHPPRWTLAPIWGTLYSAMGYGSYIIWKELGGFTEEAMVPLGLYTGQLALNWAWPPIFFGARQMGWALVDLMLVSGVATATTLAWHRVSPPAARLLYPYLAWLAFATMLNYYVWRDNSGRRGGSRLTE

| SMILES | AC50 | outcome |
| --- | --- | --- |
| CCOC(=O)COc1cc(-n2ncc(C(F)(F)F)c(C)c2=O)c(F)cc1Cl | 806 nM (active) | – |
| N#CSCSc1nc2ccccc2s1 | 11.1 µM (active) and 9.24 µM (active) | – |
| C#CCOC(=O)[C@@H](C)Oc1ccc(Oc2ncc(Cl)cc2F)cc1 | – | inactive |
| N[C@@H](Cc1cc(I)c(Oc2ccc(O)c(I)c2)c(I)c1)C(=O)O | 9.05 µM (active) and 6.01 µM (active) and 8.66 µM (active) | – |

Target: human Constitutive Androstane Receptor (CAR), NR1I3 (gene 9970) (UniProt Q14994)
Assay: NVS_NR_hCAR_Antagonist: NovaScreen (NVS) Nuclear Receptor Binding Assay for human Constitutive Androstane Receptor Antagonism (CAR) (AID 2283344)
Method in brief: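 Single 25 uM duplicate primary screen, with concentration-series follow-up on actives. Cell-free binding format run in antagonist mode, TR-FRET signal taken 1 h post-dose; activity is signal loss relative to DMSO.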

human Constitutive Androstane Receptor (CAR), NR1I3 (gene 9970), sequence (Q14994 whole entry, looked up): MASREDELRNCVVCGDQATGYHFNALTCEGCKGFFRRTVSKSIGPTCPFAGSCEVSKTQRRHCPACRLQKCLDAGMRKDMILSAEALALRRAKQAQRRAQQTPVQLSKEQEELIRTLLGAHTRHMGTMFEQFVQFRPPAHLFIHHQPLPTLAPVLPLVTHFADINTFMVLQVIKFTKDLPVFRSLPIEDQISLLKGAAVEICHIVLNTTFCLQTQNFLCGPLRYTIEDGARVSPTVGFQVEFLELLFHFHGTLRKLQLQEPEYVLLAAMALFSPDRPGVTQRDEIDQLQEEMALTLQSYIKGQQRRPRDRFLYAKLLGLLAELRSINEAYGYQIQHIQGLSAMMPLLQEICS

| SMILES | outcome | AC50 |
| --- | --- | --- |
| CCC(O)=C1C(=O)CC(C(=O)O)CC1=O (stereo not drawn) | inactive | – |
| O=C(O)C1(C(=O)Nc2ccc(Cl)cc2Cl)CC1 | – | 9.08 µM (active) |
| CCOC(=O)[C@H](C)Oc1ccc(Oc2nc3ccc(Cl)cc3o2)cc1 | – | 0.182 µM (active) |
| N[C@@H](Cc1cc(I)c(Oc2ccc(O)c(I)c2)c(I)c1)C(=O)O | – | 20 µM (active) |
| COC(=O)c1ccccc1C(=O)O | inactive | – |
| COC(=O)c1ccc(CNS(C)(=O)=O)cc1S(=O)(=O)NC(=O)Nc1nc(OC)cc(OC)n1 | inactive | – |
| CCOC(=O)NCCOc1ccc(Oc2ccccc2)cc1 | inactive | – |
| CCCOC(=O)c1ccc(C(=O)OCCC)nc1 | inactive | – |

Target: bovine Estrogen Receptor (ER), ESR1 (gene 407238) (UniProt P49884)
Assay: NVS_NR_bER: NovaScreen (NVS) Nuclear Receptor Binding Assay for bovine Estrogen Receptor (ER) (AID 2283345);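 note: actives lower the bound radioligand count which means they displace the ER ligand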
Method in brief: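 Cell-free radioligand binding with receptor from bovine uterine membranes, read by scintillation counting 18 h after dosing. Loss of specific binding was scored against DMSO; primary screen at 25 uM in duplicate, actives then run as concentration series.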

bovine Estrogen Receptor (ER), ESR1 (gene 407238), sequence (P49884 whole entry, looked up): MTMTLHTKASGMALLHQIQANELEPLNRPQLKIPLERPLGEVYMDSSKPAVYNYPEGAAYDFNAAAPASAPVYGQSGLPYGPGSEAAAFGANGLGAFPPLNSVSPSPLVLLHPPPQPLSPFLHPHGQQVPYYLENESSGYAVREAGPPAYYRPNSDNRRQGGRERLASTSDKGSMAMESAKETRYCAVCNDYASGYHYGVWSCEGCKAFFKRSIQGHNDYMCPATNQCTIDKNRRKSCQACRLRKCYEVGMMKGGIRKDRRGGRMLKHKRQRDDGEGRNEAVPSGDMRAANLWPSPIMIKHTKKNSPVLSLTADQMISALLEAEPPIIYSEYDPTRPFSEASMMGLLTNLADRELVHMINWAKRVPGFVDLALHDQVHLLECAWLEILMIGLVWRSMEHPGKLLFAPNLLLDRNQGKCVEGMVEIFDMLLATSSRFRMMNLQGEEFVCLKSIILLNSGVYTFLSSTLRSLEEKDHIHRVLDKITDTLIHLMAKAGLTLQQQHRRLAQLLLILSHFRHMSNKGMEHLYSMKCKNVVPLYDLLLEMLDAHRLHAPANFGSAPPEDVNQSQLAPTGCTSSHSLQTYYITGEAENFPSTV

| SMILES | outcome | AC50 |
| --- | --- | --- |
| COCCO | inactive | – |
| CCOC(=O)COc1cc(-n2ncc(C(F)(F)F)c(C)c2=O)c(F)cc1Cl | inactive | – |
| N[C@@H](Cc1cc(I)c(Oc2ccc(O)c(I)c2)c(I)c1)C(=O)O | inactive | – |
| CCCCOC(=O)C(C)Oc1ccc(Oc2ccc(C(F)(F)F)cn2)cc1 (stereo not drawn) | inactive | – |
| C[C@]12C[C@H](O)[C@H]3[C@@H](CCC4=CC(=O)CC[C@@]43C)[C@@H]1CC[C@@H]2C(=O)CO | inactive | – |
| CC(C)CCCCCCc1ccc(O)cc1 | – | 16.7 µM (active) [middle of 4 runs] |
| CCOC(=O)c1ccc(O)cc1 | inactive | – |
| Cc1nn(C)c(Oc2ccccc2)c1C=NOCc1ccc(C(=O)OC(C)(C)C)cc1 | inactive | – |
| COc1c(Cl)ccc(Cl)c1C(=O)O | inactive | – |
| C#C[C@]1(O)CC[C@H]2[C@@H]3CCC4=CC(=O)CC[C@@H]4[C@H]3CC[C@@]21CC | inactive | 6.85 µM (active) |

Target: chimpanzee Androgen Receptor (AR), AR (gene 747460) (UniProt O97775)
Assay: NVS_NR_cAR: NovaScreen (NVS) Nuclear Receptor Binding Assay for chimpanzee Androgen Receptor (AR) (AID 2283346);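 note: radioligand displacement from AR measured by scintillation counting in a cell-free assay; a loss of bound radioligand signal versus DMSO counts as binding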
Method in brief: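 Cell-free competition binding with insect-cell (Sf9/Sf21) extracted chimpanzee AR; scintillation signal from lysate at 72 h. Screened in duplicate at 25 uM, then concentration-response for actives; fitting relative to DMSO.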

chimpanzee Androgen Receptor (AR), AR (gene 747460), sequence (O97775 whole entry, looked up): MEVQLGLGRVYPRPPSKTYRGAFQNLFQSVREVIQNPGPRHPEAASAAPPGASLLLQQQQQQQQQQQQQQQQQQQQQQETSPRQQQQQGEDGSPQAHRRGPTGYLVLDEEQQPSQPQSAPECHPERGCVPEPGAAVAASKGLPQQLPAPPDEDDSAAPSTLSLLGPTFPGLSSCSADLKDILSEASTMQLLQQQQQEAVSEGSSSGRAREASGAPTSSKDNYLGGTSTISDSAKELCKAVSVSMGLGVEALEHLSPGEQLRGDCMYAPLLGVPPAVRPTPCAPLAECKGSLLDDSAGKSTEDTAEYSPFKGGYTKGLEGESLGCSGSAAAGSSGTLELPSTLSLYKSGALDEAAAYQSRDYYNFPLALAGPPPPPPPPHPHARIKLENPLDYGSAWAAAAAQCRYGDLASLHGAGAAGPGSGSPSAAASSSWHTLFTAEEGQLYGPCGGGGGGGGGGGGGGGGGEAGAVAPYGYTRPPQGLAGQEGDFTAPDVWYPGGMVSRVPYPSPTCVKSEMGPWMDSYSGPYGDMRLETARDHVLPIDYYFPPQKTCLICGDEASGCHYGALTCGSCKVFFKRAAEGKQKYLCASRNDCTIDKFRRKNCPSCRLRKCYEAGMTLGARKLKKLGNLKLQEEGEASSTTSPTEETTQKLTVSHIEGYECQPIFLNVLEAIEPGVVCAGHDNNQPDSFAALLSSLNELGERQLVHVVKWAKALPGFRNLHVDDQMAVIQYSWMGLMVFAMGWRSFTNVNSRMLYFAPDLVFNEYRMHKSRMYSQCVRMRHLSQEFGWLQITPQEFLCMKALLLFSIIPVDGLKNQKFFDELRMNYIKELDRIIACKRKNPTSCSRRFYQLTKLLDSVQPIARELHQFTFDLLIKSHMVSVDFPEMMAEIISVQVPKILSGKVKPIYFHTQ

| SMILES | outcome | AC50 |
| --- | --- | --- |
| N[C@@H](Cc1cc(I)c(Oc2ccc(O)c(I)c2)c(I)c1)C(=O)O | inactive | – |
| C[C@]12C[C@H](O)[C@H]3[C@@H](CCC4=CC(=O)CC[C@@]43C)[C@@H]1CC[C@@H]2C(=O)CO | – | 4.56 µM (active) |
| CCOC(=O)c1ccc(O)cc1 | inactive | – |
| C#C[C@]1(O)CC[C@H]2[C@@H]3CCC4=CC(=O)CC[C@@H]4[C@H]3CC[C@@]21CC | – | 2.29 nM (active) and 5.63 nM (active) |
| CSC(=O)c1cccc2nnsc12 | – | 1.02 µM (active) |

Target: Estrogen receptor (Homo sapiens) (UniProt P03372)
Assay: NVS_NR_hER: NovaScreen (NVS) Nuclear Receptor Binding Assay for human Estrogen Receptor (ER) (AID 2283348)
Method in brief: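 Cell-free MCF7-derived ER preparation, specific radioligand displaced by test compound, read by scintillation counting 18 h post-dosing. Duplicate single-point 25 uM screen, then concentration-response confirmation; DMSO baseline.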

Estrogen receptor (Homo sapiens), sequence (P03372 whole entry, looked up): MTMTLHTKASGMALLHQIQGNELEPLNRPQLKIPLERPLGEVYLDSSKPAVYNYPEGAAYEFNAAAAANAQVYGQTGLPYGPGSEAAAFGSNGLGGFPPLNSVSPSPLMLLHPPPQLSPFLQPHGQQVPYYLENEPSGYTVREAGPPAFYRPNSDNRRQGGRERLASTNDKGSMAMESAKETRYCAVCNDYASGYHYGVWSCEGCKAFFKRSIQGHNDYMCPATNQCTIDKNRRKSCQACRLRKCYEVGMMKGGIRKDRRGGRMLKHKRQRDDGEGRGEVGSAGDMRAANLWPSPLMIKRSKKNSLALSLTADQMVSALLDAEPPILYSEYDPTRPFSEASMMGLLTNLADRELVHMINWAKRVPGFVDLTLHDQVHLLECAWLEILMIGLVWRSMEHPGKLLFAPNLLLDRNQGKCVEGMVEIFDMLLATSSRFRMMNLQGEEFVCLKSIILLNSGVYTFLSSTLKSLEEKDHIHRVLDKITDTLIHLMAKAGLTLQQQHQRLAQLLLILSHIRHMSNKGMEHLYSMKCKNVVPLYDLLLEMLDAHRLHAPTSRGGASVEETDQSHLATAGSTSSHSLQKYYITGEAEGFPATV

| SMILES | outcome | AC50 |
| --- | --- | --- |
| CCOC(=O)COc1cc(-n2ncc(C(F)(F)F)c(C)c2=O)c(F)cc1Cl | inactive | – |
| C#CCOC(=O)[C@@H](C)Oc1ccc(Oc2ncc(Cl)cc2F)cc1 | inactive | – |
| N[C@@H](Cc1cc(I)c(Oc2ccc(O)c(I)c2)c(I)c1)C(=O)O | inactive | 7.8 µM (active) and 8.49 µM (active) and 6.72 µM (active) |
| O=C(O)c1ccccc1 | inactive | – |
| C[C@]12C[C@H](O)[C@H]3[C@@H](CCC4=CC(=O)CC[C@@]43C)[C@@H]1CC[C@@H]2C(=O)CO | inactive | – |
| COC(=O)c1ccc(CNS(C)(=O)=O)cc1S(=O)(=O)NC(=O)Nc1nc(OC)cc(OC)n1 | inactive | – |
| CCOC(=O)c1ccc(O)cc1 | inactive | 10.5 µM (active) and 4.61 µM (active) |
| Cc1nn(C)c(Oc2ccccc2)c1C=NOCc1ccc(C(=O)OC(C)(C)C)cc1 | inactive | – |
| COc1c(Cl)ccc(Cl)c1C(=O)O | inactive | – |

Target: Estrogen receptor (Homo sapiens) (UniProt P03372)
Assay: OT_ER_ERaERa_1440: Odyssey Thera (OT) 24-hour HEK293T Protein-Complementation Assay for Estrogen Receptor-alpha/-alpha Homodimer (AID 2283349);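 note: hits raise fluorescence above DMSO for agonists and antagonists alike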
Method in brief: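 HEK293T, stable ERα LBD (aa 310-547) homodimer PCA; 24 h compound exposure; mean fluorescence intensity (nuclear for agonists, nuclear plus cytoplasmic for antagonists) vs vehicle; positive fitting direction, DMSO baseline.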

| SMILES | outcome | AC50 |
| --- | --- | --- |
| COCCO | inactive | – |
| O=C(O)C1(C(=O)Nc2ccc(Cl)cc2Cl)CC1 | inactive | – |
| CCOC(=O)COc1cc(-n2ncc(C(F)(F)F)c(C)c2=O)c(F)cc1Cl | inactive | – |
| N#CSCSc1nc2ccccc2s1 | inactive | – |
| C#CCOC(=O)[C@@H](C)Oc1ccc(Oc2ncc(Cl)cc2F)cc1 | inactive | – |
| OB(O)O | inactive | – |
| N[C@@H](Cc1cc(I)c(Oc2ccc(O)c(I)c2)c(I)c1)C(=O)O | inactive | – |
| O=C(O)c1ccccc1 | inactive | – |
| CCCCOC(=O)C(C)Oc1ccc(Oc2ccc(C(F)(F)F)cn2)cc1 (stereo not drawn) | inactive | – |
| c1ccc2[nH]c(-c3cscn3)nc2c1 | inactive | – |
| C[C@]12C[C@H](O)[C@H]3[C@@H](CCC4=CC(=O)CC[C@@]43C)[C@@H]1CC[C@@H]2C(=O)CO | inactive | – |
| COC(=O)c1ccccc1C(=O)O | inactive | – |
| O=C(Nc1ccc([N+](=O)[O-])cc1Cl)c1cc(Cl)ccc1O | inactive | – |
| CCSC(=O)N(CC(C)C)CC(C)C | inactive | – |
| CC(C)CCCCCCc1ccc(O)cc1 | – | 2.42 µM (active) |
| CCCN(CCC)c1c([N+](=O)[O-])cc(C(F)(F)F)c(N)c1[N+](=O)[O-] | inactive | – |
| CCOC(=O)c1ccc(O)cc1 | inactive | 47 µM (active) and 52.6 µM (active) and 67.5 µM (active) |
| Cc1nn(C)c(Oc2ccccc2)c1C=NOCc1ccc(C(=O)OC(C)(C)C)cc1 | inactive | – |
| CCOC(=O)NCCOc1ccc(Oc2ccccc2)cc1 | inactive | – |
| COc1c(Cl)ccc(Cl)c1C(=O)O | inactive | – |
| CCN(Cc1c(F)cccc1Cl)c1c([N+](=O)[O-])cc(C(F)(F)F)cc1[N+](=O)[O-] | – | 15.2 µM (active) |
| CCCOC(=O)c1ccc(C(=O)OCCC)nc1 | inactive | – |
| C#C[C@]1(O)CC[C@H]2[C@@H]3CCC4=CC(=O)CC[C@@H]4[C@H]3CC[C@@]21CC | inactive | 50.7 µM (active) |
| CSC(=O)c1cccc2nnsc12 | inactive | – |
